Shown are actives, neighbours in structure and some others; about 2% of the full set was active somewhere.
ADAM10 inh = human ADAM10 inhibitors, primary screen, biochemical, QFRET, HTS; Disintegrin and metalloproteinase domain-containing protein 10 (Homo sapiens), O14672; recombinant ADAM10, EDANS/DABCYL FRET peptide cleavage, 3 h; inhibition, % at 7 µM; hit rate 0.62% among 370,000;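 active = inhibition above a per-campaign cutoff equal to the mean of compounds falling between control-based bounds plus 3 SD, cut at about 20% in these data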;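 also: 0% = DMSO wells while the 100% control is not disclosed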
Target sequence (O14672 214-748 limits assumed): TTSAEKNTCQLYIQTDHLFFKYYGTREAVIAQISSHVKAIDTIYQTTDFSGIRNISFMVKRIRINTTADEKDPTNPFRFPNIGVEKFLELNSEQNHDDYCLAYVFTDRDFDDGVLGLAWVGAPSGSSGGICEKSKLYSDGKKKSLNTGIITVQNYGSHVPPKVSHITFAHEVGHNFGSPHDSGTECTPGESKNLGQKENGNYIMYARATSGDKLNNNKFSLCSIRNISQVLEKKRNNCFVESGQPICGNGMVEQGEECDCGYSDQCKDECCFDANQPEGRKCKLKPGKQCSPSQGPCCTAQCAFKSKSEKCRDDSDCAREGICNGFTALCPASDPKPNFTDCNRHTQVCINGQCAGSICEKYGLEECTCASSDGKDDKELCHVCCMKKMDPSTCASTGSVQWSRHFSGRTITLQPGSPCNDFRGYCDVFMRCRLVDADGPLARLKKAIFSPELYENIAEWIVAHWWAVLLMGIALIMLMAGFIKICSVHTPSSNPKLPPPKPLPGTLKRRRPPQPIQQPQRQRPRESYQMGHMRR
FAS-TE inh = FAS thioesterase domain inhibitors, primary screen, biochemical, fluorescence intensity, uHTS | recombinant FAS-TE, OMFH fluorogenic substrate, fluorescence endpoint | inhibition, % at 15 µM | hit rate 0.67% among 360,000 | AID 602261, 2012;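 active = compounds whose normalised, plate-corrected inhibition of enzyme fluorescence in the single-dose primary screen is 50% or more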;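 also: 0% = DMSO with enzyme and 100% = substrate without enzyme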
NPR2 activator = human GC-B receptor activators, primary screen, HEK293 GC-B cells, cGMP TR-FRET, EC30 CNP; activation, % at 10 µM; hit rate 0.11% among 370,000; Atrial natriuretic peptide receptor 2 (Homo sapiens), P20594; 0% at EC30 CNP, 100% saturating CNP;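 active = activation at 10 µM reaching about 35% in either raw or pattern-adjusted values, limit read from the data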
ADAM17 inh = ADAM17 inhibitors, primary screen, biochemical, QFRET; Disintegrin and metalloproteinase domain-containing protein 17 (Homo sapiens), P78536; recombinant ADAM17, EDANS/DABCYL FRET peptide cleavage; inhibition, % at 6.95 µM; hit rate 0.83% among 370,000;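 active = inhibition above the mean of compounds lying between control limits plus 3 SD, set per campaign, cut at about 8.5% in these data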;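 also: 0% = DMSO-only wells as the low control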
NPR1 activator = GC-A stimulated cGMP production enhancers – HEK293 GC-A cells, cGMP TR-FRET, EC30 ANP, primary screen; Atrial natriuretic peptide receptor 1 (Homo sapiens), P16066; 0% at EC30 ANP, 100% saturating ANP; AID 1671463, 2021; activation, % at 10 µM; hit rate 0.14% among 370,000; in the data active = activation above about 40%
ADAM10 confirm = human ADAM10 inhibitors, confirmation, biochemical, QFRET, triplicate | shares compounds with ADAM10 inh | ADAM10 QFRET peptide cleavage, EDANS fluorescence | inhibition, % at 6.95 µM | hit rate 1% among 2,100;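 active = inhibition above about 20% chosen separately for each screening run, limit read from the data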;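 also: 0% = DMSO wells and 100% = marimastat wells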
ADAM17 counter = ADAM17 inhibitors, counter-screen for ADAM10 exosite inhibitor project, biochemical, QFRET, high throughput. ADAM17 QFRET peptide cleavage, EDANS fluorescence. AID 743214, 2013. inhibition, % at 6.95 µM. hit rate 0.5% among 2,100. shares compounds with ADAM10 inh;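 active = mean triplicate inhibition above the solvent-only control wells' mean plus 3 SD, cut at about 12% in these data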;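 also: 0% = DMSO wells and 100% = marimastat wells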
Starred values were filed as active, the others as inactive; x = no result given.

SMILES | ADAM10 inh | FAS-TE inh | NPR2 activator | ADAM17 inh | NPR1 activator | ADAM10 confirm | ADAM17 counter
Cc1ccc(-c2nnc(NC(=O)COc3ccc(F)cc3Cl)o2)cc1C | -2 | x | -7 | -3 | -5 | x | x
C=CCn1c(COc2ccccc2)nnc1SCC(=O)Nc1ccc(Oc2ccccc2)cc1 | 21* | x | 6 | 6 | -2 | 3 | 0
CC(C)N(C(N)=NC(=O)OCc1ccccc1)C(C)C | -1 | x | 2 | -1 | -1 | x | x
COC(=O)CN1C(=S)N(c2ccc(Cl)cc2)C(=O)C1CC(=O)Nc1ccc(Cl)cc1 (centres undefined) | 22* | 45 | -9 | 7 | 0 | 4 | 1
C=CCC[C@@H](Cc1ccc(F)cc1)C(=O)OC[C@@H](NC(=O)[C@@H](CC=C)CC(=O)N[C@@H](CO)Cc1ccccc1)C(C)(C)C | 21* | 9 | -7 | 7 | -3 | 5 | 1
Cc1cccc(CCNC(=O)Cn2ncc3c2-c2cc(C)ccc2OC3)c1 | -1 | x | -11 | 1 | -14 | x | x
COc1ccc(Cl)cc1NC(=O)C(C)OC(=O)c1ccc(NS(=O)(=O)c2ccc3[nH]c(=O)[nH]c3c2)cc1 (centres undefined) | 22* | 22 | -2 | 7 | 2 | 5 | 1
C=CCNC(=O)c1c(CSc2ccc(Cl)cc2)noc1C(=O)NCc1ccccc1 | 21* | 24 | 1 | 8 | -3 | 6 | 3
Cc1ccc(S(=O)(=O)Nc2ccc(Cl)cc2)cc1NC(=O)c1cc2c(s1)CCCC2 | 24* | 32 | 4 | 10* | 2 | 17 | 4
CC(=O)C1=C(C)N(CC(C)C)C(=S)NC1c1ccc(Br)cc1 (centres undefined) | 0 | x | -14 | -3 | -15 | x | x
COc1ccc(Nc2nc(N)c([N+](=O)[O-])c(NC3CCCCC3)n2)cc1 | 31* | 29 | 18 | 6 | 22 | 6 | 2
O=C(NCc1ccccc1)Nc1ccccc1C(=O)N1CCCC1 | -7 | x | -3 | -3 | 1 | x | x
CC(C)C[C@H](NC(=O)c1nc[nH]c1C(=O)N1CCC(C)CC1)C(=O)OCc1ccccc1 | -3 | 0 | -6 | -2 | 1 | x | x
O=C(Nc1cc(Cl)ccc1O)c1cc2n(n1)C(C(F)(F)F)CC(c1ccc3c(c1)OCO3)N2 (centres undefined) | 29* | 10 | -10 | 8 | -9 | 6 | 2
CCCCNS(=O)(=O)c1ccc2nc(SCC(N)=O)[nH]c2c1 | 1 | -2 | 4 | -7 | -3 | x | x
Cc1cccc(NC(=O)c2ccc(C3SCC(=O)N3CCc3ccccc3)cc2)c1C (centres undefined) | 21* | 19 | -6 | 1 | -3 | 2 | 1
C#CCOc1ccc(/C=C2/C(=O)ON=C2C)cc1Cl | 2 | -4 | 11 | -20 | 31 | x | x
COc1ccc(-c2[nH]c(-c3ccc(C)cc3)nc2SCC(=O)Nc2nccs2)cc1 | 20* | 19 | -7 | 1 | -9 | 6 | 3
COc1ccc2cc(-c3cccc4[nH]cc(C)c34)ccc2c1 | -78 | x | 0 | -38 | 0 | x | x
O=C(Cc1ccccc1)N1CCC(Oc2cccnc2)CC1 | -3 | x | -7 | -3 | 3 | x | x
O=S(=O)(c1ccccc1Br)N(Cc1cn(CC2CCCCC2)nn1)C1CC1 | -2 | x | 7 | -1 | 0 | x | x
Cc1ccc(C(=O)NCCSC2CCCCC2)cc1S(=O)(=O)Nc1ccccc1 | 24* | 30 | 1 | 6 | -2 | 6 | 1
COCc1cccc(-c2cc(C(=O)OC)c3n(c2=O)CCC3)c1 | -18 | x | -2 | -7 | 3 | x | x
COC[C@H]1O[C@]2(c3ccccc3)CO[C@H]1[C@@H](/C=C/c1ccccc1)C2 | 3 | x | -4 | -2 | 1 | x | x
CCC(=C(c1ccc(OC)cc1)c1ccc(OC)cc1)c1cn(CC(O)CN2CCN(C)CC2)c2ccccc12 (centres undefined) | 25* | 6 | -6 | 1 | -3 | 5 | 2
SMILES | ADAM10 inh | FAS-TE inh | NPR2 activator | ADAM17 inh | NPR1 activator | ADAM10 confirm | ADAM17 counter
CC(=O)N(/N=C1\Sc2ccccc2C1=O)c1ccccc1C | 77* | -10 | 1 | 2 | 4 | 1 | 1
COc1cccc(CNn2c(-c3cccc(C)c3)nc3ccccc3c2=O)c1 | 27* | 24 | 4 | 8 | -6 | 0 | 1
C/C(=N\OCC(=O)Nc1ccc(OC(F)(F)F)cc1)c1ccc2c(c1)OCCO2 | 20* | 34 | 6 | 7 | 0 | 8 | 2
CC(C)C(=O)OCC(=O)Nc1ccc(N=Nc2ccccc2)cc1 | 25* | 20 | -5 | 7 | 7 | 0 | 1
O=C(CCc1nc(-c2ccccc2F)no1)NCCc1cccc(F)c1 | -9 | x | -4 | 2 | 0 | x | x
Cc1ccc(NC(=O)c2cccc(S(=O)(=O)N(C)c3ccccc3)c2)cc1S(=O)(=O)N1CCOCC1 | 21* | 34 | 5 | 8 | -3 | 4 | 1
CCOC(=O)[C@@H](NC(=O)[C@@H]1CC=C[C@@H]2CCN(Cc3ccc(Cl)cc3)C(=O)[C@@H]21)C(C)C | -5 | x | -2 | -5 | 0 | x | x
O=[N+]([O-])c1ccc(N/N=C\c2ccccc2OCc2ccccc2)cc1 | -12 | 8 | 4 | -1 | 7 | x | x
CCC1Sc2ccc(S(=O)(=O)CCC(=O)Nc3c(Cl)cc(OC)cc3OC)cc2NC1=O (centres undefined) | 20* | 9 | -13 | 6 | -14 | 0 | 0
O=S(=O)(Nc1cccc(-c2ccc(N3CCCCCC3)nn2)c1)c1ccc(C(F)(F)F)cc1 | 24* | 39 | -2 | 7 | -2 | 6 | 3
S=c1nc2ccccc2c2nc(-c3ccccc3)[nH]n12 | 21* | -4 | -8 | 2 | -1 | -3 | -1
COC(=O)[C@]12C[C@H](CC(=O)NCc3cccs3)C(=O)N(Cc3ccc(Cl)cc3Cl)C1=C[C@H](C1CCCC1)O[C@@H]2C | 12 | x | -16 | 3 | -26 | x | x
Cc1ccc(-c2nc3ccc(Cl)cn3c2Cc2cccc(F)c2)cc1 | -27 | 14 | 15 | -7 | 12 | x | x
